Only some compounds are listed: those with a hit (about 0.65% of all), similar ones and a draw of the others.
NS1 function inh – influenza NS1 inhibition. Potency, µM (titrated, usually from 46.1 µM). 270,000 tested, 0.4% active. AID 2326; note: actives are rising curves; nearly all actives have a fitted effect of over 50% in size
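In this qHTS, NS1 from influenza A is expressed in budding yeast, where it slows growth. Cells are switched from glucose to 2% galactose medium (pH 6.0, -URA), treated with compound, and growth recovery is read at OD600.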
SARS PLpro yeast-1 – inhibitors of SARS-CoV papain-like protease in yeast; S. cerevisiae expressing SARS-CoV PLpro, growth rescue; Potency, µM (doses to about 32.9 µM), most hits filed as activators; 330,000 tested, 0.19% active; AID 485353; note: nearly all actives have a fitted effect of over 55% in size
AMA1 RON2 block – AMA1-RON2 (P. falciparum) interaction inhibition; AlphaScreen AMA1-biotinylated RON2 peptide binding; Potency, µM (titrated, usually from 58.2 µM), most hits filed as inhibitors; 360,000 tested, 0.2% active; AID 720542; active = well fitted inhibition curve with a large enough effect; inconclusive = small, poorly fitted or top-dose-only effect; inactive = no such curve, though single readings can be large or run the other way; note: nearly all actives have a fitted effect of over 45% in size
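AMA1 (3D7) with his tag at 25 nM final met compounds first, then biotinylated RON2 peptide at 25 nM; detection used donor plus acceptor beads, 10 µg/mL apiece, read by AlphaScreen after 30 min at room temperature.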
SARS PLpro yeast-2 – Validates SARS-CoV PLpro inhibitor hits in yeast | shares compounds with SARS PLpro yeast-1 | yeast expressing SARS-CoV PLpro, growth phenotype rescue | calls only | 1,000 tested, 19% active; call rule not given here
Large screens that a line does not name were inactive (follow-up assays come after a bar, where shown); ! = repeats disagree. Unless noted, calls come from the whole dose curve.

COCCCNC(=O)c1c(NC(=O)C2COc3ccccc3O2)sc2c1CCCC2 (configuration not stated)	SARS PLpro yeast-1 inconclusive | SARS PLpro yeast-2 inactive
Cc1ccc(CC(=O)CCc2ccccc2)cc1	none (no result: NS1 function inh)
Cc1cccc(C2C3=C(Nc4[nH]n(-c5ccccc5)c(=O)c42)c2ccccc2C3=O)c1 (configuration not stated)	NS1 function inh inconclusive
NCCOc1ccccc1-c1ccccc1	none
COc1ccccc1NS(=O)(=O)c1cc(N/C(=N/S(=O)(=O)c2ccccc2)c2ccc(F)cc2)ccc1Cl	none (no result: NS1 function inh, SARS PLpro yeast-1)
Cc1nccn1CCCN1C(=O)CNC1=S	SARS PLpro yeast-1 4.5µM | SARS PLpro yeast-2 inactive
COc1ccc(-c2nc3n(c(=O)c2C#N)CCS3)cc1	none (no result: NS1 function inh)
Fc1ccc(Nc2ncnc3ccccc23)cc1	none
CC(=O)Nc1ccccc1OCC(O)CS(=O)(=O)c1ccc(C(F)(F)F)cn1 (configuration not stated)	none
COc1ccc(C2Nc3ccccc3C(=O)N2O)cc1CN1CCOCC1 (configuration not stated)	SARS PLpro yeast-1 22.4µM | SARS PLpro yeast-2 inactive
N#CCC(=O)N/N=C\c1ccccc1OC/C=C/c1ccccc1	none
N=c1c(C(=O)NCc2ccco2)cc2c(=O)n3ccccc3nc2n1Cc1ccccc1	none
COc1cc(NC(=O)Cn2c(C)cc3ccccc3c2=O)cc(OC)c1OC	SARS PLpro yeast-1 12.6µM | SARS PLpro yeast-2 inactive
Cc1ccc(S(=O)(=O)N(C)Cc2ccc(C(=O)NN=C(CC(C)C)CC(C)C)cc2)cc1	NS1 function inh inconclusive
CCOC(=O)c1ccc2ncc(C(=O)OCC)c(NCCN3CCOCC3)c2c1	none
CCOc1ccccc1C(=O)NCC(=O)N(C)Cc1cccnc1	none
O=C(O)c1cc(C2CC2)nn1-c1ccccc1	SARS PLpro yeast-1 inconclusive | SARS PLpro yeast-2 inactive
CCc1cc(=O)oc2cc(OCc3ccc(C(=O)O)o3)ccc12	none
Cn1cccc1CC(=O)N/N=C\c1cccs1	none
CC(C)CN(C(=O)c1cccs1)C1CCS(=O)(=O)C1 (configuration not stated)	none (no result: NS1 function inh)
CCOCCCn1c(N)c(C(=O)Nc2sc3c(c2C(=O)OC)CCCC3)c2nc3ccccc3nc21	NS1 function inh inconclusive, SARS PLpro yeast-1 inconclusive | SARS PLpro yeast-2 inconclusive
CCOc1ccc(S(=O)(=O)NCCC(=O)NCCc2ccc(C(C)C)cc2)cc1	none (no result: NS1 function inh)
Cn1c2cc(C#N)sc2c2cnn(Cc3ccc(F)cc3)c(=O)c21	SARS PLpro yeast-1 5.6µM! (no result: NS1 function inh, AMA1 RON2 block) | SARS PLpro yeast-2 inactive
Cc1nn(CCOc2cccc(Cl)c2)c(C)c1[N+](=O)[O-]	none
CCC1Cc2[nH]c(=S)[nH]c(=O)c2C(c2ccc(Cl)cc2)O1 (configuration not stated)	none (no result: NS1 function inh, SARS PLpro yeast-1)
CCn1c(CCl)nc2cc(S(=O)(=O)N3CCOCC3)ccc21	none (no result: NS1 function inh)
COc1ccc(C(=O)Oc2ccc(=O)n(-c3ccccc3)n2)cc1	none (no result: SARS PLpro yeast-1) | SARS PLpro yeast-2 active
C[C@H]1CN([C@@H](C)CO)C(=O)c2cc(NC(=O)c3ccncc3)ccc2O[C@H]1CN(C)Cc1ccc(C(=O)O)cc1	none (no result: NS1 function inh)
Cc1sc2nc(CSCC(=O)N(C)c3ccccc3)[nH]c(=O)c2c1C	SARS PLpro yeast-1 inconclusive | SARS PLpro yeast-2 inactive
C/C(=N\NC(=O)c1cccc(Cl)c1)C1C(=O)c2ccccc2C1=O	none
CC(=O)N[C@H](C(=O)N[C@@H](C)C(=O)N[C@H](C#N)CC(=O)O)C(C)C	none (no result: NS1 function inh, AMA1 RON2 block)
CN(C)CC[n+]1ccc(C(=O)c2ccccc2)cc1	none
COc1ccc(C(=O)Oc2cc(N)n(S(=O)(=O)c3ccc(C)cc3)n2)cc1	none
Cc1ccc(S(=O)(=O)Nc2ccc(O)c3cccnc23)cc1	none
Cc1ccccc1NC(=O)C1(C)Cc2ccccc2C(=O)O1 (configuration not stated)	SARS PLpro yeast-1 inconclusive | SARS PLpro yeast-2 inconclusive
Cc1ccc(S(=O)(=O)N(CC(O)CN2CCOCC2)c2cccc([N+](=O)[O-])c2)cc1 (configuration not stated)	none
Cc1cccc(C)c1NC(=O)Cn1c(=O)c(N2CCCCC2)c(N)n(C)c1=O	SARS PLpro yeast-1 11.2µM (no result: NS1 function inh) | SARS PLpro yeast-2 inactive
NC(=O)C1CCCN(Cc2c(C(=O)N3CCc4ccccc4C3)nc3ccc(Cl)cn23)C1 (configuration not stated)	none
COC(=O)c1oc2c(c1C)C(=O)CC(C)(C)C2	none
CCn1c(SCC(=O)NC2CCCCC2)nnc1-c1ccccn1	SARS PLpro yeast-1 3.5µM | SARS PLpro yeast-2 inactive
O=C(Nc1ccc(O)c(-c2nc3ccccc3o2)c1)C1(c2ccc(Cl)cc2)CCCC1	none
C[C@H](CO)N1C[C@H](C)[C@@H](CN(C)C(=O)Nc2ccccc2)Oc2c(NC(=O)NC3CCCCC3)cccc2C1=O	SARS PLpro yeast-1 inconclusive (no result: NS1 function inh) | SARS PLpro yeast-2 inactive
Cc1cccc(C(=O)NNC(=O)C2CCN(C(=O)OC(C)(C)C)CC2)c1	none
Cc1cccc(C)c1OCC(O)CN1CCN(c2ccccn2)CC1 (configuration not stated)	none (no result: NS1 function inh)

Source: PubChem BioAssay
